Experimental data from PubChem BioAssay AID1621 (Southern Research Specialized Biocontainment Screening …, 2009).
Screen size: about 290,000 compounds; about 60 (0.02%) were called active. Inconclusive results (about 1%) are left out. How the calls were made is not given here. Only a sample is shown. Entries with a potency or affinity are not part of this list.

assay: West Nile virus antiviral activity, cell-based, CPE readout (AID 1621); details: West Nile virus-infected cells, at 10 µM, active compounds read high

CPE inhibition, inactive:
CCOc1ccc(-c2cc(C(=O)NCCCN3CCCC3)c3ccccc3n2)cc1 11.7%
Cc1ccc(-c2cc(C(=O)NCCCN3CCOCC3)c3ccccc3n2)cc1C 0.07%
O=C(NCc1ccc(F)cc1)C1CCCN(S(=O)(=O)c2ccc(-n3cnnn3)cc2)C1 (stereo not given) 0.7%
CN(C)CCCN1c2ccccc2CCc2ccccc21 -0.69%
CN(C)CCCN1c2ccccc2CCc2ccc(Cl)cc21 -0.38%
COc1ccc(/C=C/C(=O)OCC(=O)NCc2ccco2)c(OC)c1 -0.46%
CCC(C)C(=O)N1CCCC(c2nc(-c3cccs3)no2)C1 (stereo not given) -0.34%
COc1ccccc1OCCn1cc(/C=N/NC(N)=S)c2ccccc21 -0.18%
Cc1cccc(-n2c(SCC(=O)O)nc3sc4c(c3c2=O)CCCC4)c1 0.2%
C[C@@H]1C[C@@H]2OC(=O)[C@]3(C)[C@H]2[C@@H](OC3(C)O)[C@]2(C)C(=O)C=C[C@H]12 (stereo not given in full) 1.25%
CCOC(=O)C1CCN(C(=S)Nc2cc(OC)c(OC)cc2C(=O)OC)CC1 0.82%
Cc1ccccc1CN1C(=O)c2ccccc2S(=O)c2ccc(C(=O)NCCCN3CCOCC3)cc21 (stereo not given) -0.39%
O=C(NCCCN1CCCC1)c1ccc2c(c1)N(Cc1ccccc1F)C(=O)c1ccccc1S2=O (stereo not given) -0.62%
Cc1ccc(-c2csc(N3CCN(c4cc5c(cc4Cl)nc(C)n5CCN4CCCCC4)CC3)n2)cc1 0.49%
O=[N+]([O-])c1ccc(C(O)CSC(=S)N2CCCCC2)cc1 (stereo not given) -0.96%
CCN1CCN(c2ccc(S(=O)(=O)N3CCCCC3)cc2NC(=O)Cc2ccc(OC)cc2)CC1 0.99%
CCN1CCN(c2ccc(S(=O)(=O)N3CCCCC3)cc2NC(=O)Cc2c(F)cccc2Cl)CC1 0.49%
COc1ccc(Cl)cc1C(=O)NCCCSc1ccccc1 -1.17%
COc1ccc(CNC(=O)CCN2C(=O)c3ccncc3C2=O)cc1OC 0.59%
COc1cc(-c2nc(C(=O)NC3CCCCC3)cc3c2[nH]c2ccccc23)cc(OC)c1OC 1.01%
N=c1c(C(=O)NCCN2CCOCC2)cc2c(=O)n3ccccc3nc2n1Cc1ccc(F)cc1 0%
Cc1cccn2c(=O)c3cc(C(=O)NCCN4CCOCC4)c(=N)n(CCN4CCOCC4)c3nc12 -0.04%
CN1C(=O)c2ccc(C(=O)NCc3ccco3)cc2C1=O 1.39%
c1ccc(Sc2ncnc3c2oc2ccccc23)nc1 1.08%
ClC(/C=N/n1cnnc1)=C/c1ccccc1 2.95%
CC(/C=N/n1cnnc1)=C\c1ccccc1 -0.2%
Cc1ccc2nc(Nc3ccccc3)c(C=O)c(=O)n2c1 -0.78%
CCN(CC)C(=O)Nc1c(C)n(C)n(-c2ccccc2)c1=O 0.37%
CCOC(=O)c1c(CN2CCOCC2)n(-c2ccccc2)c2cc(Br)c(O)cc12 1.59%
CCOC(=O)c1c(CN2CCN(C)CC2)n(-c2ccccc2)c2cc(Br)c(O)cc12 0.39%
COc1ccc(CCN(C)C(=O)c2cccc(S(=O)(=O)NCc3ccccc3)c2)cc1OC -1.05%
O=C1N[C@@H](Cc2ccccc2)C(=O)N2[C@@H]1C[C@@]1(Br)c3ccccc3N(S(=O)(=O)c3ccccc3)[C@@H]21 -0.59%
CC(C)c1cc(C(C)C)c(S(=O)(=O)N2c3ccccc3[C@@]3(Br)C[C@H]4C(=O)N[C@@H](Cc5ccccc5)C(=O)N4[C@@H]23)c(C(C)C)c1 2.08%
CCOC(=O)c1c(C)c(C(=O)NCc2cccs2)c(C)n1CC -0.75%
Fc1cccc(Cl)c1Cn1nnc2c(N3CCC4(CC3)OCCO4)ncnc21 0.17%
COc1ccc(C(=O)Oc2ccc3c(c2)OCO3)cc1OC 0.51%
COc1cc2c(O)c3c(c(-c4ccc5c(c4)OCO5)c2cc1OC)C(=O)OC3 12.1%
Cc1nn(Cc2ccccc2Cl)c2sc(C(=O)OC3CCCC3=O)cc12 (stereo not given) -0.34%
O=C(NCC(c1cccnc1)N1CCOCC1)NC1CCCCC1 (stereo not given) 0.45%
CCOC(=O)c1c(-c2ccc(F)cc2)csc1NC(=O)c1c(-c2ccccc2)noc1C -0.66%
COC(=O)c1c(-c2ccc(C)cc2)csc1NC(=O)c1c(-c2ccccc2)noc1C 0.29%
COc1cc(C(=O)N2CCCN(c3nc4cc(C)ccc4cc3C#N)CC2)cc(OC)c1OC 0.84%
COCCCNC(=S)N1CCCN(c2nc3cc(C)ccc3cc2C#N)CC1 -0.77%
COc1cc(-c2csc(NC3CCCCC3)n2)cc(OC)c1OC -0.66%
COc1ccc(/C=C2\SC(=S)N(NS(=O)(=O)c3ccc(C)cc3)C2=O)c(OC)c1 -0.03%
N=C1C(c2nc(-c3ccc(F)cc3)cs2)=C(O)CN1CCCN1CCOCC1 2.36%
O=C(CN1CCOCC1)Nc1nc(-c2ccc(Cl)cc2)cs1 -0.54%
CNc1nc2ccccc2n1CC(=O)c1ccccc1 -1.12%
Cc1cccc(NC(=O)CCN2CCOCC2)c1 0.1%
CCOC(=O)c1sc(=NC(=O)c2cccs2)n(C)c1C 0.29%
CCN(CC)CCNC(=O)c1cc2c(-c3cccc(OC)c3)nn(C)c2s1 10.3%
CCN(CCCNC(=O)c1cc2c(-c3cccc(OC)c3)nn(C)c2s1)Cc1ccccc1 11.5%
Cc1c(C(=O)c2ccc(Cl)c([N+](=O)[O-])c2)c2ccccn2c1CCC#N 0.29%
O=C(CN1C(=O)NC2(CCCCCC2)C1=O)Nc1ccc(S(=O)(=O)N2CCOCC2)cc1 0.5%
CSCCC(N=Cc1c(O)n(-c2ccc(F)cc2)c(=O)[nH]c1=O)C(=O)O (stereo not given) 0.06%
COc1ccc(-c2csc(N(CCCN(C)C)C(=O)c3ccccc3F)n2)cc1 -0.14%
COc1ccc(-c2csc(N(CCCN(C)C)C(=O)c3cccs3)n2)cc1 0.38%
Cc1ccc2nc(-c3ccc(NC(=O)CCN4C(=O)c5ccccc5C4=O)cc3)sc2c1 -0.32%
O=C(COc1ccc([N+](=O)[O-])cc1)N(Cc1ccccc1)Cc1ccccc1 -0.78%
COC(=O)c1c(NC(=O)C(C)C)sc2c1C(C(=O)OC)CC2 (stereo not given) 1.21%
COC(=O)c1c(NC(=O)C(C)(C)C)sc2c1C(C(=O)OC)CC2 (stereo not given) -0.06%
CC1=C(C(=O)N2CCCC(CCC(=O)NCc3ccccc3F)C2)OCCO1 (stereo not given) -0.63%
COc1ccc(C2c3c(ncn(CCCN4CCOCC4)c3=N)Oc3ccc4ccccc4c32)cc1OC (stereo not given) -1.6%
COc1ccc(C2c3c(ncn(CCN4CCOCC4)c3=N)Oc3ccc4ccccc4c32)cc1OC (stereo not given) -1.66%
COc1ccc(C2c3ccc4ccccc4c3Oc3ncn(CCN4CCOCC4)c(=N)c32)cc1 (stereo not given) -0.91%
COc1ccc(C2c3ccc4ccccc4c3Oc3ncn(CCO)c(=N)c32)cc1OC (stereo not given) 57.3%
N=c1c2c(ncn1CCN1CCOCC1)Oc1ccc3ccccc3c1C2c1ccccc1 (stereo not given) 2.66%
COc1ccc(C2c3ccc4ccccc4c3Oc3ncn(CCCO)c(=N)c32)cc1 (stereo not given) -1.98%
Cc1nc2nc(CCc3ccccc3)nn2c(C)c1Cl 0.45%
CN(Cc1ccon1)C(=O)CCc1nnc(Cc2ccc(-c3ccccc3)cc2)o1 -0.95%
Cc1cccc(-n2c(C)cc(C)c(C#N)c2=O)c1 0.53%
O=C(NNc1ccccc1[N+](=O)[O-])Nc1ccc(F)cc1F -0.58%
O=C(CCc1nc2ccccc2s1)OCc1ccccc1F -0.14%
O=c1c2c(-c3cccc([N+](=O)[O-])c3)ccnc2[nH]n1-c1ccccc1 0%
COCCn1c(N)c(N(Cc2ccccc2)C(=O)Cc2c(Cl)cccc2Cl)c(=O)[nH]c1=O -0.15%
O=C(CSc1nc2ccccc2c(=O)n1-c1ccc(F)cc1)Nc1ccc(N2CCOCC2)cc1 -1.03%
C=CCn1c(SCC(=O)Nc2ccc3c(c2)CCC3)nc2ccccc2c1=O -0.68%
O=C(CSc1nc2ccccc2c(=O)n1-c1ccc(F)cc1)Nc1ccc(C(=O)O)cc1 0.03%
Cc1ccc(-n2c(SCC(=O)Nc3ccc(N4CCOCC4)cc3)nc3ccccc3c2=O)cc1 12.4%
COc1cccc(-n2c(SCC(=O)Nc3ccc4c(c3)CCC4)nc3ccccc3c2=O)c1 2.86%
CCCCn1c(SCC(=O)Nc2ccc3c(c2)CCC3)nc2ccccc2c1=O -0.76%
O=C(Nc1ccccc1)C1CC(O)CN1S(=O)(=O)c1ccc([N+](=O)[O-])cc1 (stereo not given) 0.17%
Cc1ccc(-c2oc3ccccc3c(=O)c2OCC(=O)O)cc1 0.23%
COc1cc(NC(=O)COC(=O)CCc2cc(OC)c(OC)c(OC)c2)cc(OC)c1 1.02%
COCCNC(=O)c1cc2sc3ccccc3c2s1 -0.09%
COCCN(CCOC)C(=O)c1cc2sc3ccccc3c2s1 -0.78%
CCCCN(CC)CCNC(=O)c1cc2c(=O)n(CC)c3ccccc3c2s1 -1.08%
CN(C)CCCNC(=O)c1ccccn1 0.08%
CCN(CC)CCCNC(=O)c1cc2c(=O)n(CC)c3ccccc3c2s1 1.54%
CCN(CC)C(=O)c1cc2sc3ccccc3c2s1 -0.37%
